# Bioassay records from PubChem.
# This is a sample that favours compounds with a hit; in the whole collection about 2.1% have one here.
# Abeta yeast res – A-beta toxicity reversal in yeast; yeast expressing A-beta42, growth rescue, OD600, 48 h; response scale: 0% DMSO, 100% iron-clioquinol control; Potency, µM (highest dose often 46.1 µM), most hits filed as activators; actives 0.063% (n = 410,000); AID 1347071; further: nearly all actives have a fitted effect of over 55% in size
#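 Yeast growth medium received pinned compounds, then yeast cells expressing toxic A-beta were added; plates incubated at 30 C for 48 hr. Growth read as absorbance at 600 nm, normalized to DMSO and equimolar FeCl3 plus clioquinol controls.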
# TDP-43 yeast inh – inhibitors of TDP-43 toxicity in yeast. TDP-43 expressing yeast growth rescue, BacTiter-Glo, 24 h. Potency, µM (titrated, usually from 46.1 µM), most hits filed as activators. actives 1.8% (n = 410,000). AID 652104; further: nearly all actives have a fitted effect of over 50% in size
#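 Luminescence from BacTiter-Glo reports growth of TDP-43-expressing yeast after 24 hr at 30 deg C with compound. Cells were raffinose-pregrown to mid-log, then seeded in galactose medium at OD600=0.02.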
# FUS suppressor – suppressors of FUS proteinopathy in yeast | S. cerevisiae FUS-expressing, growth rescue, OD600, 24 h | Potency, µM (titrated, usually from 76.6 µM), hits mostly activators | actives 0.24% (n = 390,000) | AID 1347120; further: nearly all actives have a fitted effect of over 55% in size
#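 Galactose (2%) drives FUS expression in yeast precultured in raffinose; seeding density OD 0.005. Test compounds incubated 24hr at 30C and 99% humidity before absorbance at 600 nm was measured.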
# aSyn yeast inh – alpha-synuclein toxicity inhibition in yeast. Potency, µM (doses to about 46.1 µM), hits mostly activators. AID 652106. Yeast expressing alpha-synuclein, growth rescue, BacTiter-Glo, 24 h. actives 0.14% (n = 370,000); further: nearly all actives have a fitted effect of over 65% in size
#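 Readout is rescue of growth in alpha-synuclein-expressing yeast, so inhibitors of toxicity appear as activators. Growth after 24 hr at 30 deg C in galactose medium is quantified by luminescence.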
# Hits are given with their value; - = inactive; ? = inconclusive; . = no result shown; [ ] = another dose, or the depositor's remark. The call rests on the fitted dose curve; in most records, active means well fitted curve in the direction sought with a large enough effect; inconclusive means small, poorly fitted or top-dose-only effect, or another doubt; inactive means no such curve, though single readings can be large; an effect the other way counts as inactive or inconclusive.
SMILES,Abeta yeast res,TDP-43 yeast inh,FUS suppressor,aSyn yeast inh
CCOC(=O)Nc1cccc(Nc2ccccc2)c1,-,14µM,-,-
O=C(c1ccc(Cl)cc1)c1cc(-c2ccccn2)c(N2CCOCC2)s1,-,14µM,-,-
CCOc1ccc(CNC(=O)c2cnc3sc(N4CCOCC4)nn3c2=O)cc1OC,-,-,-,.
Cc1ccc(S(=O)(=O)NCc2c(Cl)cccc2Oc2ccccc2)cc1,-,20µM,-,-
CCC(C(=O)Nc1ccccc1N1CCCC1)c1ccccc1F (configuration not stated),.,.,-,.
O=C(O)c1cccc(COc2cccc3ccccc23)c1,-,35µM,-,-
Cc1cccc(N2CCN(C(=O)c3c(C)oc4ncnc(N5CCCCC5)c34)CC2)c1C,-,35µM,-,.
Cc1ccc(NS(=O)(=O)c2cc(C(=O)NCCSc3ccc(C)cc3)ccc2C)cc1,-,-,-,-
C=CCNC(=S)N1CCN(c2ccccc2Cl)CC1,?,-,-,-
O=C(COC(=O)/C=C/c1ccc(Cl)cc1)NC1CCCCCC1,-,-,-,-
Cc1cccc(NNC(N)=S)c1,-,-,-,-
COc1ccc(OC(C)C(=O)NCc2nc(-c3ccc(Cl)cc3)no2)cc1 (configuration not stated),-,16µM,?,.
Cc1ccc(Cl)cc1N(C)C(=O)c1sc2nc3n(c(=O)c2c1C)CCCC3,-,20µM,-,.
O=C(N1CCC(n2nc(-c3ccccc3)oc2=O)CC1)C1(c2ccc(Cl)cc2)CC1,.,22µM,?,?
O=C(NCCCc1ccccc1)c1nn(-c2ccccc2)nc1CO,-,-,-,.
COCC(=O)n1nc(NCc2ccc(OC)cc2)nc1NCc1ccc(OC)cc1,-,18µM,-,-
C=CCOC(=O)N[C@H](c1ccc2ccccc2c1)[C@H](C)/C=C/CC(=O)OC,.,.,-,.
Cc1c(C(=O)NCCSCc2ccc(Cl)cc2Cl)cccc1[N+](=O)[O-],-,14µM,-,-
Cc1ccc(Nc2nc(NCc3ccco3)nc3nccnc23)cc1C,.,.,.,-
CC(=O)NC(Cc1ccccc1)P(=O)(O)O (configuration not stated),.,.,-,.
COc1ccc(F)cc1-c1cc(C(=O)NCc2cccc(Cl)c2)[nH]n1,-,14µM,-,-
O=C(O)c1ccc(NCc2ccc(Br)cc2)cc1,-,3.55µM,-,-
Cc1ccc2oc(=O)n(CCCOc3ccccc3)c2c1,-,35.5µM,-,-
CC(=O)N1N=C(c2cccc([N+](=O)[O-])c2)OC1(C)c1cccs1 (configuration not stated),-,?,-,-
NC(=O)[C@H]1CC2(CC(c3cccc(NC(=O)CC(c4ccccc4)c4ccccc4)c3)=NO2)CN1C(=O)CC(c1ccccc1)c1ccccc1 (some centres not stated),-,-,?,-
SMILES,Abeta yeast res,TDP-43 yeast inh,FUS suppressor,aSyn yeast inh
CCSc1nnc(NC(=O)c2ccc3ccccc3n2)s1,-,-,-,-
CCCc1ccc(OCC(=O)Nc2sc3c(c2C(=O)OCC)CCC(C(C)(C)C)C3)cc1 (configuration not stated),-,-,-,.
Fc1ccc(NC(=S)NCc2ccccc2Cl)cc1,?,-,-,-
CCCCCCCCN1C(=O)[C@H](CC(=O)N2CCOCC2)C[C@@]2(C(=O)OCC)CCCC=C12,-,-,11µM,-
Cc1ccc(C)c(N2CCN(C(=O)c3ccc4nc(N5CCOCC5)sc4c3)CC2)c1,-,13µM,?,-
CCCOc1ccc(-c2nc3ccccc3c(=O)o2)cc1,-,-,-,-
CCOC(=O)CCCc1ccc(/C(C)=N/NC(=S)NC)cc1,?,-,-,-
COC(=O)[C@H]1C[C@@]2(N3CCCCC3)c3ccccc3N[C@H]2N1S(=O)(=O)c1ccc(C)cc1,.,.,-,.
CCN(CC)S(=O)(=O)c1cccc(NC(=O)c2cc3ccccc3o2)c1,-,?,-,-
COc1nnc(-c2ccc(N3CCCCC3)c(NC(=O)C3CCCCC3)c2)c2ccccc12,-,-,.,-
CC(=O)NNC(=S)NC(=O)C(c1ccccc1)c1ccccc1,?,25.1µM,-,-
COc1ccc(-c2cc(NC=O)c3ncc(-c4ccc(OC)c(OC)c4)n3c2)c(OC)c1,-,-,?,-
OC[C@@H]1CC[C@@H]2O[C@H](CCc3ccc(-c4ccc(F)cc4)cc3)[C@@H](n3cc(C4CC4)nn3)C[C@@H]2O1,.,.,-,.
Cc1ccc(/C=C/C(=O)OCn2nnc3ccccc3c2=O)o1,-,18µM,-,?
Cc1nc(-c2ccc(S(=O)(=O)Nc3cc(F)ccc3F)cc2)co1,-,-,-,-
COc1cccc(-c2cnc3c(NC=O)cc(-c4ccc(N(C)C)cc4)cn23)c1,-,20µM,?,-
O=C(NCCCN1CCN(c2ccc(F)cc2)CC1)Nc1ccccc1,.,.,-,.
CCOC(=O)CC(=O)CSc1nc2c(cc1C#N)CCCCCC2,-,-,11µM,-
CNC(=O)c1ccc2c(c1)N(Cc1cc(C)ccc1C)C(=O)c1ccccc1S2,-,15.8µM,?,.
COc1ccc(C(=O)Nc2ccc(N3CCOCC3)c(C(F)(F)F)c2)cc1OC,-,20µM,-,-
N#Cc1c2ccccc2nc2ccccc12,-,11µM,-,?
O=C(c1ccc(F)cc1F)N1CCC(Oc2cccnc2)CC1,.,.,-,.
O=C(O/N=C(\c1ccccc1)c1ccccn1)c1ccc(Cl)c(Cl)c1,?,-,-,-
COc1cc(NC(=O)CC2C(=O)OCCN2Cc2ccccc2)cc(OC)c1 (configuration not stated),-,25µM,-,.
COc1ccc(Nc2nc(N)nc(CSc3nc4cc(OC)ccc4s3)n2)cc1,-,20µM,?,.
SMILES,Abeta yeast res,TDP-43 yeast inh,FUS suppressor,aSyn yeast inh
CC1(C(=O)Nc2ccccc2F)CCN1C(=O)Cc1cc(F)ccc1F (configuration not stated),-,7.1µM,-,-
CCOc1ccc(NC(=O)CN2CCCN(c3ccc(OC)cc3)CC2)cc1,.,.,-,.
Cc1ccc(NC(=O)[C@@H]2CC(=O)O[C@@H]2c2ccccc2)cc1C,.,.,-,.
COc1cccc(/C=C2\CC3(OC(=O)c4ccc(Cl)cc4)CCCN2C3)c1 (configuration not stated),.,.,-,.
Cc1sc(N)nc1-c1cccc([N+](=O)[O-])c1,.,.,.,-
CCOC(=O)N/N=C/c1cn(CCCOc2ccccc2)c2ccccc12,-,11µM,-,-
COc1ccc([N+](=O)[O-])cc1NC(=O)C(C)OC(=O)C1CCCC1 (configuration not stated),-,-,-,-
CCOc1ccc(C2=CC(c3cccc(Br)c3)n3c(nc4ccccc43)N2)cc1Cl (configuration not stated),-,13µM,-,.
C=C1C=C(C(F)F)n2ncc(C(=O)NCc3ccc(F)cc3)c2N1,.,.,.,-
